Laboratory results from PubChem BioAssay (NCATS).
Results filed as inconclusive are left out. Activity calls are given as the source filed them. Calls follow the shape of the dose curve; as a rule, active = well fitted inhibition curve with a large enough effect; inconclusive = small, poorly fitted or top-dose-only effect; inactive = flat fitted curve, though single readings scatter.
% is scaled to controls: 0 for no effect and ±100 for the full control effect; potency is read from the fitted curve at half-maximal effect.

These compounds were tested on CRL-7250 (assay: Cytotoxic Profiling of Annotated Libraries Using Quantitative High-Throughput Screening (AID 1296008; also: nearly all actives have a fitted effect of over 60% in size)). Conditions: Five cell lines viability, CellTiter-Glo ATP luminescence, 48-72 h; max response: stronger effect = lower value.
How it was run: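 Compounds were pin-transferred onto cells and incubated 48 or 72 hr at 37 degree Celsius, 95% humidity. CellTiter-Glo was added, plates sat 10 min at room temperature, then ATP-coupled luminescence was imaged as the viability read-out.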
`Cc1cccc(N2CCN(C(=O)c3cc(S(=O)(=O)N(C)C)ccc3N3CCCC3)CC2)c1C` was tested, and the max response was -10.2% (inactive). With `COC(=O)c1ccnc(-c2cc(C(=O)Nc3ccc(C4(N)CC4)cc3)ccn2)c1` the max response was -5.77% (inactive). `COc1ccc(CCO[C@@H]2O[C@H](CO[C@H]3OC[C@](O)(CO)[C@H]3O)[C@@H](OC(=O)/C=C/c3ccc(O)c(O)c3)[C@H](O[C@@H]3O[C@@H](C)[C@H](O)[C@@H](O)[C@H]3O)[C@H]2O)cc1OC` was tested, and the max response was -14.2% (inactive). For `CC(C)(C)c1ccc(C(=O)Nc2cn3cc(-n4ccnc4)ccc3n2)cc1`, the outcome was “inactive”. With `C[C@@H](NC(=O)C(=O)c1c[nH]c2ccc([N+](=O)[O-])cc12)c1ccccc1` the outcome was “inactive”. With `COc1ccc(NC(=O)c2ccc(-c3ccc(-c4nnc(C)o4)cc3C)cc2)cc1N1CCN(C)CC1` the max response was 2.13% (inactive). In the case of `C=C1C(=O)OC2CC(C)C(CCC(C)O)=CCC12` (stereo not drawn), the max response is reported as -9.97% (inactive). For `CC(C)Nc1nc(Nc2ccccc2)nc(-c2ccccc2)n1`, the max response was -10.5% (inactive). `O=C(NCCCNc1nc(Nc2cccc(CN3CCOCC3)c2)ncc1C1CC1)C1CCC1` was tested, and the Potency was 5.8 µM (active). `Cc1cc2c(N3CCCC3)nc(N3CCCC3)nc2n1C` was tested, and the max response was 1.58% (inactive). With `Cc1cc(OCCCS(C)(=O)=O)cc(C)c1-c1cccc(COc2ccc(C3=CC(=O)NS3=O)cc2)c1` (stereo not drawn) the max response was 3.79% (inactive). For `O=C(c1cc(Cc2n[nH]c(=O)c3ccccc23)ccc1F)N1CCCNCC1`, the max response was 0.306% (inactive). For `CCNC1(C(N)=O)CCN(c2ncnc3c2nc(-c2ccccc2Cl)n3-c2ccc(Cl)cc2)CC1`, the outcome was “inactive”.
